In PubChem BioAssay AID1159580 (chemical genetic matrix, 2015):
Screen size: about 5,500 compounds; about 2,000 (36%) were called active. Not shown: some 18% with an inconclusive outcome. No stated cut-off is given here; in the data, active means normalized growth mostly below about 0.91 (no sharp cut-off); inconclusive means no clear call, values can overlap the other calls; inactive means mostly above about 0.92. The list shows a part of the results.

Assay: chemical genetic growth profiling, strain panel (AID 1159580);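 further: tested at 20 µM; growth read once vehicle control cultures reached saturation at 30 °C; 1 = growth at the plate median or of vehicle wells; lower values mean less growth of the strain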
Settings: S. cerevisiae deletion strains, growth OD

Measured: normalized growth

CCC(C)c1ccccc1NC(=O)c1cc2cccc([N+](=O)[O-])c2[nH]1 (stereo unspecified)
inactive: locus YAR019C, strain CDC15, hits give low values 0.932 | locus YBL105C, strain PKC1, hits give low values 0.914 | locus YBR135W, strain CKS1, hits give low values 0.912 | locus YBR136W, strain MEC1, hits give low values 0.923 | locus YBR160W, strain CDC28, hits give low values 0.924 | locus YDL017W, strain CDC7, hits give low values 0.928 | locus YDL028C, strain MPS1, hits give low values 0.92 | locus YDL101C, strain DUN1, hits give low values 0.949 | locus YDL108W, strain KIN28, hits give low values 0.921 | locus YDL132W, strain cdc53, hits give low values 0.896 | locus YDL214C, strain PRR2, hits give low values 0.904 | locus YDR052C, strain DBF4, hits give low values 0.965 | locus YDR054C, strain cdc34, hits give low values 0.957 | locus YDR226W, strain ADK1, hits give low values 0.936 | locus YDR477W, strain SNF1, hits give low values 0.792 | locus YER123W, strain YCK3, hits give low values 0.851 | locus YER133W, strain GLC7, hits give low values 0.893 | locus YFL009W, strain cdc4, hits give low values 0.906 | locus YFL029C, strain CAK1, hits give low values 0.925 | locus YFR003C, strain YPI1, hits give low values 0.93 | locus YFR019W, strain FAB1, hits give low values 0.978 | locus YFR028C, strain CDC14, hits give low values 0.967 | locus YGR040W, strain KSS1, hits give low values 0.826 | locus YGR052W, strain FMP48, hits give low values 0.867 | locus YGR092W, strain DBF2, hits give low values 0.7 | locus YHR082C, strain KSP1, hits give low values 0.905 | locus YHR205W, strain SCH9, hits give low values 0.964 | locus YIL147C, strain SLN1, hits give low values 0.916 | locus YJL128C, strain PBS2, hits give low values 0.994 | locus YJL157C, strain FAR1, hits give low values 0.884 | locus YJR016C, strain ILV3, hits give low values 0.911 | locus YJR066W, strain TOR1 (second series), hits give low values 0.905 | locus YJR066W, strain TOR1, hits give low values 0.767 | locus YKL048C, strain ELM1, hits give low values 0.912 | locus YKL067W, strain YNK1, hits give low values 0.897 | locus YKL101W, strain HSL1, hits give low values 0.83 | locus YKL193C, strain SDS22, hits give low values 0.92 | locus YKL203C, strain TOR2, hits give low values 0.783 | locus YLR133W, strain CKI1, hits give low values 0.902 | locus YLR403W, strain SFP1, hits give low values 0.859 | locus YML070W, strain DAK1, hits give low values 0.846 | locus YMR001C, strain CDC5, hits give low values 0.917 | locus YMR205C, strain PFK2 (second series), hits give low values 0.894 | locus YMR277W, strain FCP1, hits give low values 0.921 | locus YNL006W, strain LST8, hits give low values 0.915 | locus YNL020C, strain ARK1, hits give low values 0.905 | locus YNL161W, strain CBK1, hits give low values 0.924 | locus YNL183C, strain NPR1, hits give low values 0.774 | locus YNL207W, strain RIO2, hits give low values 0.905 | locus YNL222W, strain SSU72, hits give low values 0.917 | locus YNL307C, strain MCK1 (second series), hits give low values 0.826 | locus YOL078W, strain AVO1, hits give low values 0.924 | locus YOL136C, strain PFK27, hits give low values 0.869 | locus YOR061W, strain CKA2, hits give low values 0.818 | locus YOR119C, strain RIO1, hits give low values 0.805 | locus YOR231W, strain MKK1, hits give low values 0.631 | locus YOR329C, strain SCD5, hits give low values 0.917 | locus YPL031C, strain PHO85, hits give low values 0.832 | locus YPL153C, strain RAD53, hits give low values 0.723 | locus YPL204W, strain HRR25, hits give low values 0.834 | locus YPL209C, strain IPL1, hits give low values 0.921 | locus YPR025C, strain CCL1, hits give low values 0.919 | locus YPR106W, strain ISR1, hits give low values 0.958 | locus YPR111W, strain DBF20, hits give low values 0.99 | strain NNK1, hits give low values 0.945 | strain TSCII, hits give low values 0.911
active: locus YHR030C, strain SLT2, hits give low values 0.543 | locus YHR079C, strain IRE1, hits give low values 0.219 | locus YJL095W, strain BCK1, hits give low values 0.266 | locus YLR113W, strain HOG1, hits give low values 0.656 | locus YPL256C, strain CLN2, hits give low values 0.785
